Source: PubChem BioAssay (EPA / NIEHS)
Active and inactive are the calls of the source. Rule for the calls: active = hit-call score of the fitted dose curve at least 0.9, where 1 is the maximum; inactive = score below 0.9.

Read-out: ABC Transporter (ABCB11), ABCB11 (gene 8647)
Test: LTEA_HepaRG_ABCB11: Life Technologies and Expression Analysis (LTEA) Assay for ABC Transporter (ABCB11) using HepaRG (AID 2283463)
Details: mRNA level, 48 h; actives raise or lower the signal
Procedure: LTEA_HepaRG is a cell based, multiplexed-readout assay that uses HepaRG, a human liver cell line, with measurements taken at 48 hours after chemical dosing on a 96-well plate.LTEA_HepaRG_ABCB11 is one of 102 assay component(s) measured in the LTEA HepaRG cell culture assay. It is a marker of Steatosis/NR mediated transport.Data from the assay component LTEA_HepaRG_ABCB11 was analyzed into 1 endpoint. This assay endpoint, LTEA_HepaRG_ABCB11, was analyzed with bidirectional fitting relative to DMSO as the negative control and baseline of activity. Using a type of inducible reporter, measures of mRNA induction for gain or loss-of-signal activity can be used to understand regulation of transcription factor activity. To generalize the intended target to other relatable targets, this assay endpoint is annotated to the transporter intended target family, where the subfamily is ABC transporter.
A total of 1060 chemcials from the ToxCast library were tested in eight-point concentration-response experiments. Cell culture and cytotoxicity assays were conducted at Thermo Fisher Scientific's Custom Services facility (Madison, WI). A single lot of human HepaRG cells (Thermo Fisher Scientific, Frederick, MD) was used for the cell culture experiments. 96-well format collagen type I coated plates of human HepaRG cells were prepared using established methods. Briefly, cryopreserved HepaRG cells were thawed, plated at a density of approximately 100,000 cells/well in HepaRG Thaw, Plate, and General Purpose media (HPRG770, Thermo Fisher Scientific), and incubated for 48 hours. 0.5% DMSO was selected as vehicle control to balance the requisite need of DMSO in HepaRG cultures to maintain differentiation (for example, baseline metabolism, proportions of hepatocytes vs. cholangiocytes), while enabling further hepatic receptor pathway activation (for example, PXR and CAR) in response to chemical exposure. 48 hours after plating, the culture medium was replaced with HepaRG Serum-Free Incudtion Media. Cells were exposed to each test chemical in duplicate and maintained in CO2 incubators for another 48 hours. Chemical plates were thawed to room temperature and 200x concentrations of treatment groups were prepared. 8-point conentration-reponse curves were made with the highest exposure at 100 uM, followed by half-log dilutions, all in 0.5% DMSO. Each test plate contained variouse controls, induction positive controls (1mM phenobarbital), cytotoxicity positive controls ([…] aflatoxin B1), vehicle controls (0.5% DMSO), and total lysis controls (0.5% DMSO). Cell morphology images were taken using an Essen IncuCyte FLR automated microscope, with six 96-well plates imaged in about 24 minutes. Images were captured and exported and JPEG files. Spent culture media was transfered to black-well plates for the LDH assay, and remaining media was sorted at -80 C for later use. Cells were treated with RLT buffer and frozen until shipped for gene expression analysis. Total RNA was isolated from the cell suspension in 75 uL of Buffer RLT (Qiagen, Germantown, MD 20874) by Quintiles/Expression Analysis (Durham, NC) using a custom isolation procedure. Total RNA from each plate well was transferred to a preamplification plate. Fluidigm's 96.96 Dynamic ArrayTM (Fluidigm, Amsterdam, the Netherlands) technology was used for gene expression analyses by quantitative reverse transcription polymerase chain reaction (qRT-PCR, performed by Quintiles/Expression Analysis, Durham, NC)89. Standard TaqManTM Assays (Applied Biosystems/ThermoFisher Scientific, Foster City, CA) were used to assess the expression of 93 genes selected based on their selectivity and sensitivity to important hepatic receptors known to be modulated by environmental chemicals; importance in human hepatocyte functionality; and hepatotoxicity. […]

Structure (SMILES) | outcome
c1cc2c3c(cccc3c1)CC2 | inactive
c1ccc(OP(Oc2ccccc2)Oc2ccccc2)cc1 | inactive
OCC1CO1 (stereo not given) | inactive
CC(Cc1ccc(OCC(=O)O)cc1)NCC(O)c1csc(C(F)(F)F)n1 (stereo not given) | inactive
CCOS(=O)(=O)OCC | inactive
O=C(O)C(Cl)Cl | inactive
c1ccc2c(c1)Nc1ccccc1S2 | inactive
CCCCN(CCCC)SN(C)C(=O)Oc1cccc2c1OC(C)(C)C2 | inactive
c1nc[nH]n1 | inactive
CCCCN(CCCC)N=O | inactive
Nc1cc2c3c(c1)C(c1ccccc1)=N[C@@H](NC(=O)c1cccnc1)C(=O)N3CC2 | inactive
CC(Cl)(Cl)C(=O)O | inactive
CCOP(=S)(Oc1ccc([N+](=O)[O-])cc1)c1ccccc1 (stereo not given) | inactive
ClC(Cl)(Cl)c1ccccc1 | inactive
CCOc1ccc(C(C)(C)COCc2cccc(Oc3ccccc3)c2)cc1 | inactive
CCOC(=O)c1ccccc1C(=O)OCC | inactive
O=[N+]([O-])c1ccccc1 | inactive
COCCOCCO | inactive
CCCCc1ccccc1 | inactive
CN(C)C(=O)Cl | inactive

Structure (SMILES) | outcome
[N-]=[N+]=[N-] | inactive
Cc1cccc(N)c1 | inactive
CCCN(CCC)c1c([N+](=O)[O-])cc(C(C)C)cc1[N+](=O)[O-] | inactive
O=C(O)C1C(C(=O)O)C2(Cl)C(Cl)=C(Cl)C1(Cl)C2(Cl)Cl (stereo not given) | inactive
CCC1(c2ccccc2)C(=O)N=C(O)NC1=O (stereo not given) | inactive
O=[N+]([O-])c1ccc(Cl)c(Cl)c1 | inactive
Cc1ccc([N+](=O)[O-])cc1C | inactive
CCOP(=S)(OCC)SCSCC | inactive
O=P1(N(CCCl)CCCl)NCCCO1 (stereo not given) | inactive
CCNc1nc(Cl)nc(NC(C)(C)C)n1 | inactive
Nc1ccc(Cl)cc1 | inactive
CCC(C)(C)c1ccc(O)cc1 | inactive
O=P(Oc1ccccc1)(Oc1ccccc1)Oc1ccccc1 | inactive
ClC(Cl)c1ccccc1 | inactive
Nc1ccc2ccccc2c1 | inactive
Cc1ccc(N)cc1N | inactive
CC(C)(C)OOC(C)(C)C | inactive
ClC1=C(Cl)C2(Cl)C3C(Cl)C(Cl)CC3C1(Cl)C2(Cl)Cl (stereo not given) | inactive
CSC(C)(C)C=NO | inactive
CCCCCCCc1ccc(O)cc1 | inactive
